The entries come from a sample that favours hits as a whole.
KDM5B inhibitor: KDM5B demethylase inhibition; KDM5B demethylase, FDH-coupled NADH fluorescence (FDH is formaldehyde dehydrogenase); Q9UGL1; Potency, µM (highest dose often 57.7 µM), usual class: inhibitors; 220,000 compounds, 2.6% hits; active means well fitted inhibition curve with a large enough effect; further: 0% is about no effect; nearly all actives have a fitted effect of over 70% in size
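qHTS format, multiple compound concentrations. Buffer 50 mM HEPES pH 7.5/0.01% Tween-20; 200 nM KDM5BΔAP final; 10 min compound preincubation; substrate-mix levels 12.5 µM peptide, 25 µM α-KG, 0.25 mM NAD⁺; 30 min RT; ΔRFU.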
Numbers without * were called inactive. Potency means the concentration at half of the fitted maximal effect.

Screening O=C(CC1C(=O)NCCN1C(=O)CN1CCN(c2ncccn2)CC1)Nc1ccc2c(c1)OCO2 (stereo not given) returned KDM5B inhibitor inactive.
Cn1ncc2c(C(=O)NCc3ccc(F)cc3)cc(C(C)(C)C)nc21 was read as KDM5B inhibitor 45µM*.
`Cc1ccc(CN2CCC(C3CCNC3)CC2)nc1` (stereo not given) gave KDM5B inhibitor inactive.
Screening CC(C)(N)C(=O)N1CCN(c2nc(-c3ccccc3)nc3c2CCC3)CC1 returned KDM5B inhibitor inactive.
Screening CC(CC(=O)Nc1ccc2c(c1)CCC2)c1ccccc1 (stereo not given) returned KDM5B inhibitor inactive.
COc1ccc(CCN2C(=O)c3[nH]nc(-c4ccccc4O)c3C2c2ccccc2)cc1 (stereo not given) was read as KDM5B inhibitor inactive.
For Cc1ccc(-c2cc(C(=O)N3CCSCC3)c3cnn(C)c3n2)c(C)c1 the results were KDM5B inhibitor inactive.
For CC(C)C1C(=O)Nc2ccc(S(=O)(=O)NCc3ccc(Cl)cc3)cc21 (stereo not given) the results were KDM5B inhibitor inactive.
`Cc1noc2c(-c3cccnc3NC(C)C)cc(-c3ccccc3)nc12` gave KDM5B inhibitor 32µM*.
Cc1cc(C)cc(OCC(=O)Nc2cccc3ccc(C)nc23)c1 was read as KDM5B inhibitor inactive.
`O=S(=O)(Cc1csc(-c2ccccc2)n1)Cc1ccccc1F` gave KDM5B inhibitor inactive.
COc1ccc(-c2ccc3nnc(CNC(=O)CNC(=O)c4ccccc4)n3n2)cc1 was read as KDM5B inhibitor 28µM*.
For COC(=O)[C@H](C(C)C)N(Cc1cn(Cc2ccc(C)cc2)nn1)S(=O)(=O)c1ccc(F)cc1Br the results were KDM5B inhibitor inactive.
`CC(=O)N1CCN(C(=O)C2(C)CCc3cnc(Nc4ccccc4)nc32)CC1` (stereo not given) gave KDM5B inhibitor inactive.
Screening CN(C)C(=O)c1ccc(Cl)nc1 returned KDM5B inhibitor inactive.
Screening CC[C@H]1CN(C(=O)Nc2cccc(OC)c2)CC[C@H]1CC(=O)N[C@@H](CO)CC(C)C returned KDM5B inhibitor inactive.
Screening COc1ccc(-c2nc3scc(CCNC(=O)Cc4ccc(F)cc4)n3n2)cc1 returned KDM5B inhibitor inactive.
COCCN1Cc2nc(Nc3ccc(C(F)(F)F)cc3)ccc2OCC1=O was read as KDM5B inhibitor 25µM*.
CN(CC(=O)Nc1cccc(F)c1)C(=O)CCc1ncc(-c2ccccc2Cl)o1 was read as KDM5B inhibitor inactive.
COc1ccccc1-c1nc2cnccn2c1NCCC(=O)N1CCc2ccccc21 was read as KDM5B inhibitor 28µM*.
COc1ccc(-c2cc(C(=O)NCC3CCCO3)c3cc(C)ccc3n2)cc1 (stereo not given) was read as KDM5B inhibitor inactive.
C#CC(C)(CC)NC(=O)Cn1nnc(-c2ccc(OCc3ccccc3Cl)cc2)n1 (stereo not given) was read as KDM5B inhibitor inactive.
CCC(=O)Nc1ccc(C2(C(=O)N3CCN(c4ccccc4)CC3)CCC2)cc1 was read as KDM5B inhibitor inactive.
`Cn1c(=O)c2c(SCC(=O)NCc3ccco3)nc(-c3ccccc3Cl)nc2n(C)c1=O` gave KDM5B inhibitor inactive.
For COc1ccc(C2Cn3nnc(-c4nc(-c5ccc(OC)c(F)c5)no4)c3CO2)cc1 (stereo not given) the results were KDM5B inhibitor inactive.
`O=C1c2cnc(-c3cc4ccccc4o3)nc2OCCN1Cc1ccccc1` gave KDM5B inhibitor inactive.
Screening CCCN(C(=O)Cc1c(C(=O)O)[nH]c2ccc(Cl)cc12)c1ccc(OCC)cc1 returned KDM5B inhibitor inactive.
Screening COc1cccc(CN2CCCn3nc(C)c(-c4ccccc4[S+](C)(=O)[O-])c32)c1 returned KDM5B inhibitor inactive.
For COCC(=O)Nc1ccc(-c2noc([C@@H]3CCCN3Cc3ncc[nH]3)n2)cn1 the results were KDM5B inhibitor 40µM*.
For CCC(C)NC(=O)Cn1ncc2c([nH]c3ccc(C)cc32)c1=O (stereo not given) the results were KDM5B inhibitor inactive.
For Cc1cn2nc(C(=O)Nc3ccc(OC(F)(F)F)cc3)cc2c(N2CCSCC2)n1 the results were KDM5B inhibitor 25µM*.
O=C(NCc1ccccc1F)c1ccc2c(c1)CN(Cc1ccsc1)CCO2 was read as KDM5B inhibitor inactive.
For Cc1cccc(C(=O)N2CCC(n3cnnc3-c3ccccc3)CC2)c1 the results were KDM5B inhibitor inactive.
`O=C(CCC[C@H]1NC[C@@H]2CC1CN(Cc1ccccc1)C2)NCCCN1CCOCC1` gave KDM5B inhibitor inactive.
`CS(=O)(=O)Nc1ccc(C2(C(=O)NCc3ccc(F)cc3)CCCCC2)cc1` gave KDM5B inhibitor inactive.
Screening O=C(O)c1ccccc1Oc1ccccc1 returned KDM5B inhibitor inactive.
Screening O=C(NCc1ccc(Cl)c(Cl)c1)c1ccc2c(c1)OCO2 returned KDM5B inhibitor inactive.
For COC(=O)CN(C)Cc1cn(-c2ccc(C)cc2)nc1-c1cccc(C)c1 the results were KDM5B inhibitor inactive.
Screening COc1ccc(NC(=O)Cn2cc(C(=O)c3ccccc3)c(=O)c3cc(OC)ccc32)c(OC)c1 returned KDM5B inhibitor inactive.
N#Cc1cccc(/C=C/C(=O)NCCc2cccs2)c1 was read as KDM5B inhibitor inactive.

Assay outcomes as filed in PubChem.
